The panel holds about 79,000 compounds, 15% with a hit somewhere; the sample as a whole holds those more often. Rule as the data show it: active = growth inhibition above about 70%; inactive = the rest.
How the values were obtained:
[1] = NCI Yeast Anticancer Drug Screen. Data for the rad50 strain (AID 155);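 also: 0% = growth of vehicle-only cultures of the same strain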; settings: S. cerevisiae rad50 strain growth inhibition; at 50.0 µM; hits give high values
Procedure, shortened: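 Yeast carrying a defined DNA repair defect were exposed to test compounds, and growth was compared with vehicle-treated controls to give percent inhibition.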

[2] = NCI Yeast Anticancer Drug Screen. Data for the mec2-1 strain (AID 157); settings: S. cerevisiae mec2-1 strain, at 50.0 µM, hits give high values
Procedure, shortened: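 Mutant yeast (mec2-1) grown with compound; growth inhibition relative to vehicle control reported.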

[3] = NCI Yeast Anticancer Drug Screen. Data for the sgs1 mgt1 strain (AID 161);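 also: 0% = growth of cultures given vehicle only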; settings: S. cerevisiae sgs1 mgt1 strain, at 50.0 µM, hits give high values
Procedure, shortened: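 Growth of a repair-deficient yeast mutant was monitored after compound treatment and expressed as inhibition relative to vehicle-treated cultures.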

[4] = NCI Yeast Anticancer Drug Screen. Data for the cln2 rad14 strain (AID 165);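 also: 0% = growth equal to vehicle treated cultures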; settings: S. cerevisiae cln2 rad14 strain, at 50.0 µM, hits give high values
Procedure, shortened: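 Readout is yeast growth inhibition versus vehicle-treated controls, using a strain with cln2 and rad14 alterations exposed to compound.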

[5] = NCI Yeast Anticancer Drug Screen. Data for the bub3 strain (AID 167); settings: S. cerevisiae bub3 mutant strain, at 50.0 µM, hits give high values
Procedure, shortened: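 Compounds were applied to a genetically altered yeast strain carrying a cell-cycle control defect. Growth inhibition was scored against vehicle-treated controls.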

[6] = NCI Yeast Anticancer Drug Screen. Data for the mlh1 rad18 strain (AID 175); settings: S. cerevisiae mlh1 rad18 strain growth inhibition; at 50.0 µM; hits give high values
Procedure, shortened: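 Genetically defined yeast (DNA repair-deficient) exposed to compounds; growth inhibition determined relative to vehicle.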

Measured: growth inhibition

Cc1cccc(C)c1NC(=O)/C(=N/NC(N)=S)C(C)C(=O)c1ccc(Cl)cc1 (configuration not stated)
inactive: [1] 12.6% | [2] 6.35% | [3] 19.6% | [4] 13.3% | [5] 4.5% | [6] 22.3%

CCOC(=O)c1c(C)nc(C)nc1N
inactive: [1] 0.2% | [2] -2.5% | [3] -9.85% | [4] -41.5% | [5] -22.1% | [6] 2%

O=C(O)CCCCl
inactive: [1] 12.3% | [2] -7.8% | [3] 16.2% | [4] 13.7% | [5] 12.7% | [6] 26%

CCOC(=O)C1CCCC1S(=O)(=O)c1ccc(C)cc1 (configuration not stated)
inactive: [1] -20% | [2] -15.3% | [3] -27.4% | [4] 21.9% | [5] 1.75% | [6] -3.5%

Cc1cc(NS(=O)(=O)c2ccc(NC(NC(=O)C(C(F)(F)F)C(F)(F)F)(C(F)(F)F)C(F)(F)F)cc2)no1
inactive: [1] 1.4% | [2] -18.1% | [3] -24.9% | [4] -8.4% | [5] 10.6% | [6] 0.55%

O=C1c2ccccc2-c2oc(=O)c3ccccc3c21
inactive: [1] -19.9% | [2] -1.5% | [3] -6.05% | [4] -17.2% | [5] 2.2% | [6] -15.9%

N#C/C(=C\c1ccco1)C(N)=O
inactive: [1] -11% | [2] -7% | [3] -14.6% | [4] 5.25% | [5] 10.9% | [6] -10.7%

Cc1cnoc1/N=C1\C=C(Nc2oncc2C)C(=O)c2ccccc21
inactive: [1] -14.7% | [2] -6.55% | [3] -31.9% | [4] 2.9% | [5] -17.3% | [6] -8.85%

O=c1[nH]c(CCCc2ccccc2)c(Br)c(=O)[nH]1
inactive: [1] -1.5% | [2] -7.65% | [3] 3.35% | [4] -4.35% | [5] 15.1% | [6] 24.4%

c1ccc(SCCc2ccncc2)cc1
inactive: [1] 25.1% | [2] 23.8% | [3] 29.7% | [4] -9.65% | [5] 3.85% | [6] 19.6%

C=CCCCCCCCCC(N)=O
inactive: [1] -12.6% | [2] -8.4% | [3] 4.15% | [4] -1.8% | [5] 13.2% | [6] -14.6%

CCOC(=O)/C(O)=C\c1cc(Br)c(OC)cc1[N+](=O)[O-]
inactive: [1] 54.6% | [2] 49.7% | [3] 58.4% | [4] 9.6% | [5] 30.8% | [6] 64%

COc1cc(-c2cc(OC)c(N)cc2Br)c(Br)cc1N
inactive: [1] 38.8% | [2] 17.2% | [3] 60.6% | [4] 49.9% | [5] 54.4% | [6] 35.9%

COc1ccccc1NC1Oc2cc3c(cc2C(c2cc(OC)c(OC)c(OC)c2)C1C)OCO3 (configuration not stated)
inactive: [1] -16.4% | [2] -26.1% | [3] -1.25% | [4] -0.85% | [5] -2.8% | [6] -5.35%

Cc1cc(Cl)c(O)c(C2(C(O)c3ccc(O)cc3)NC(=S)NC2=O)c1 (configuration not stated)
inactive: [1] -20.4% | [2] -17.1% | [3] -25.6% | [4] -6.5% | [5] 4.95% | [6] -6.75%

CC(Sc1ncnc2[nH]ncc12)C(N)=O (configuration not stated)
inactive: [1] -22.5% | [2] -16.4% | [3] -18.4% | [4] -6.6% | [5] 5% | [6] 0.95%

CCN(CC)C(=O)C1CCN(CCC(=O)Nc2ccccc2)CC1
inactive: [1] 8.4% | [2] -7.6% | [3] 12.9% | [4] -16.1% | [5] 5.15% | [6] 7.15%

CCc1cccc(CC)c1NC(=S)NN
inactive: [1] 17.4% | [2] 15.3% | [3] 41.9% | [4] -6% | [5] 24.2% | [6] 5.55%

NC(=O)C(Br)Cc1cccc(Cl)c1 (configuration not stated)
inactive: [1] 29.6% | [2] 11.2% | [3] 13.4% | [4] 2.05% | [5] 17.9% | [6] 14.4%

Cc1cccc(Cl)c1NC(=O)NCCCN1CCOCC1
inactive: [1] 2.8% | [2] -14.9% | [3] 6.2% | [4] 14.1% | [5] -1.75% | [6] 6.45%

N#CC1(c2ccccc2)C(c2ccccc2)=C1c1ccccc1
inactive: [1] 1.75% | [2] 5.15% | [3] 2.25% | [4] -4.55% | [5] 8.7% | [6] -8.95%

NNC(=O)N/N=C(\CBr)c1ccc(Cl)cc1
inactive: [1] -2.35% | [2] -0.45% | [3] 6.9% | [4] -47.6% | [5] 3.95% | [6] 4.35%

c1ccc2c(c1)Cc1ccc3ccccc3c1-2
inactive: [1] 56% | [2] 28.7% | [3] 34.4% | [4] 35.8% | [5] 64.3% | [6] 35.1%

Cc1nc(Br)c([N+](=O)[O-])[nH]1
inactive: [1] 6.9% | [2] -6.4% | [3] -2.4% | [4] -47.9% | [5] -9.75% | [6] 4.8%

CCN(CC)c1nc(C(N)=O)c([N+](=O)[O-])c(N(CC)CC)n1
inactive: [1] -9.7% | [2] -3.4% | [3] 14.1% | [4] -14.2% | [5] -17.9% | [6] -0.5%

Cc1ccc(S(=O)[O-])cc1.Cc1ccc(S(=O)[O-])cc1.[Zn+2]
inactive: [1] 26.9% | [2] 1.05% | [3] 16% | [4] 14.8% | [5] -1.95% | [6] 0.4%

Cc1cc(O)c(C(c2ccc3c(c2)OCO3)c2c(O)cc(C)[nH]c2=O)c(=O)[nH]1
inactive: [1] 31.1% | [2] 17.2% | [3] -4.35% | [4] -1.1% | [5] 0% | [6] -34%

CC1OCC2CC3(O1)OC3C(COCC1OC3COC(C)OC4(C3)OC14)O2 (configuration not stated)
inactive: [1] -7.05% | [2] -25.3% | [3] -3.45% | [4] -44.5% | [5] -3.15% | [6] -14.9%

Nc1ncnc2c1ncn2-c1ccc(N(CCO)CCO)cc1
inactive: [1] 5.5% | [2] -12.3% | [3] -1.15% | [4] -30.2% | [5] -9.45% | [6] 8.35%

COc1ccc([N+](=O)[O-])c(C(OC(C)=O)OC(C)=O)c1OC(C)=O
inactive: [1] 4% | [2] 5.6% | [3] 20.2% | [4] 9% | [5] 1.15% | [6] -9.4%

O=C(NO)Oc1cccc2ccccc12
inactive: [1] 9.7% | [2] 0.55% | [3] 0.25% | [4] 6.75% | [5] -3.3% | [6] 5.85%

CCSc1n[nH]c(=S)c2nc[nH]c12
inactive: [1] 12.7% | [2] 2.6% | [3] 3.7% | [4] 6.3% | [5] 8.55% | [6] -6.25%

O=S(=O)(O)c1ccc(S)cc1
inactive: [1] 2.7% | [2] 1.55% | [3] 16.7% | [4] -6.5% | [5] -31% | [6] 1.6%

COc1ccc(C2OCC(C)O2)cc1OC (configuration not stated)
inactive: [1] -13.4% | [2] 16.1% | [3] -8.2% | [4] -31.4% | [5] -31.4% | [6] -7.3%

CC12CCC(c3cn[nH]c31)C2(C)C (configuration not stated)
inactive: [1] 16.1% | [2] 20.8% | [3] 19.9% | [4] -6.6% | [5] -0.35% | [6] 0.7%

COc1ccc(/C=C2\N=C(N/N=C\C(O)C(O)C(O)C(O)CO)NC2=O)cc1 (configuration not stated)
inactive: [1] -7.3% | [2] -0.3% | [3] 9.2% | [4] 5.45% | [5] -3.8% | [6] -49.8%

CCOC(=O)c1ccc(NCCCNc2ccc(C(=O)OCC)cc2)cc1
inactive: [1] -8.05% | [2] 13.8% | [3] 1.45% | [4] 0.35% | [5] 4.7% | [6] 9.5%

COc1ccc(C(O)C(NCCO)c2ccccc2)cc1 (configuration not stated)
inactive: [1] -1.3% | [2] -19.5% | [3] 4.8% | [4] 7.15% | [5] -3.85% | [6] 7.85%

COC(=O)C1C(=O)C=C(O)C2CCCCC21 (configuration not stated)
inactive: [1] 2.05% | [2] -2.85% | [3] -0.35% | [4] -63% | [5] -30.9% | [6] 2.5%

COc1cccc2c1[C@H]1CO[C@H]3C4C[C@H](C(=O)O)C([C@@H](C2)N13)N4C (some centres not stated)
inactive: [1] 3.25% | [2] 4.4% | [3] 8.35% | [4] -12.1% | [5] -4.7% | [6] -2.5%

O=C(Cl)C(Cl)(c1ccccc1)c1ccccc1
inactive: [1] 2.15% | [2] 13.6% | [3] 4.15% | [4] -6.9% | [5] 17.1% | [6] 3.75%

CC(=O)Oc1cccc(OC(C)=O)c1
inactive: [1] 41.8% | [2] 38.9% | [3] 25.2% | [4] 12.1% | [5] 6.8% | [6] 34.9%
